40 compounds from PubChem BioAssay (NCI) can be followed below.

SMILES strings stand for the structures. About 79,000 compounds went through this panel and 15% of them were active in at least one assay; those are over-represented in the sample as a whole. Activity calls are given as the source filed them. No stated cut-off is given here; in the data, active means growth inhibition above about 70%; inactive means the rest.

The assay is described as follows: NCI Yeast Anticancer Drug Screen. Data for the sgs1 mgt1 strain (AID 161).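 Further: 0% = growth of cultures given vehicle only.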 The settings on record: S. cerevisiae sgs1 mgt1 strain, at 50.0 µM, stronger effect = higher value. As for the experimental part: Growth inhibition of yeast strains with defined genetic alterations is measured as a screen for potential anti-cancer activity. Selected strains with alterations in DNA damage repair or cell cycle control were exposed to compounds and growth inhibition was measured relative to vehicle treated controls. The strain used in this assay is sgs1 mgt1
For `CN(C)S(=O)(=O)c1ccc(N)c([N+](=O)[O-])c1`, the growth inhibition was -7.75% (inactive).
The result for `CC1=C(\C=C/C(C)=C/C=C/C(C)=C/C=N/NC(=O)c2cccnc2)C(C)(C)CCC1` reads 33.5% (inactive); that for `CC1c2c(Cl)nc3ccccc3c2Oc2c1c(Cl)nc1ccccc21`, -6.05% (inactive).
The value for `CN1CC(=O)N2CCCCC2C(c2ccccc2)C1` (stereo not given) was -0.25% (inactive); that for `CCS1=C2C(=O)CC(C)(C)CC2=Nc2ccccc21` (stereo not given) was 18.9% (inactive).
The result for `Cc1cc(Cl)ccc1N=C1NC(=O)C(CC(=O)Nc2cccc(Cl)c2)S1` (stereo not given) reads -8.85% (inactive); that for `Nc1nc(Cc2ccccc2)c(CCCNc2ccccc2)c(=O)[nH]1`, 6.45% (inactive).
In the case of `FC(F)(F)C1=NCCN1`, the growth inhibition was -2.85% (inactive).
The result for `C/C(CC(=O)Nc1ccc(C)cc1C)=N/N=C(N)N` reads -15.2% (inactive); that for `CN(C)Cc1cc(N=Nc2c(Cl)cccc2Cl)ccc1O`, 8.35% (inactive); that for `O=C(/C=C\c1ccccc1)c1ccc(-c2cccc(-c3ccccc3)c2)cc1`, 7.5% (inactive).
For `O=[N+]([O-])c1ccc(S(=O)(=O)N/N=C/c2ccco2)cc1`, the growth inhibition is 0.9% (inactive).
The result for `C=CCOC(=O)CCC(CCC(=O)OCC=C)C(C)=O` reads 0.55% (inactive); that for `COc1cc2c[n+]3ccc4ccccc4c3c(N)c2cc1OC`, -10.6% (inactive).
Turning to `COc1cc(CC2COC(=O)[C@@H]2Cc2ccc(O)c(OC)c2)ccc1O` (stereo not given in full), the growth inhibition was -23.4% (inactive).
The result for `Nc1nc(N)nc(-c2ccccc2NC(=O)c2ccccc2N)n1` reads -0.25% (inactive); that for `C1CCN(/N=N/c2nn[nH]n2)CC1`, -2.8% (inactive); that for `Cn1nnnc1CC(=O)O`, 1.15% (inactive).
The value for `CCCCCC(=O)C(C)(c1nc2nnc(NC(=O)Nc3ccc(Cl)cc3)n2[nH]c1=O)c1nc2nnc(NC(=O)Nc3ccc(Cl)cc3)n2[nH]c1=O` was -24.3% (inactive); that for `O=C(Nc1ccc(Cl)cc1)Nc1nnc2nc(C3(c4nc5nnc(NC(=O)Nc6ccc(Cl)cc6)n5[nH]c4=O)Cc4ccccc4C3=O)c(=O)[nH]n12` was 8.3% (inactive).
The value for `COc1cc(C2C(C(C)=O)=C(C)Oc3cc4c(cc32)OCO4)cc(OC)c1O` (stereo not given) was -0.25% (inactive).
Take `N#CC(C#N)=CNC(=S)c1ccncc1`: the growth inhibition is -19.6% (inactive).
The value for `CCN(CC)CCOC1(Cc2ccccn2)CCCCC1` was 6.7% (inactive); that for `CC1(C)C(=O)C(C)(C)C1=NN` was -4.45% (inactive).
The value for `O=C1COC(=O)N1` was -3.45% (inactive).
As to `O=c1oc2ccccc2c(O)c1C(c1ccc2c(c1)OCO2)N1CCCC1` (stereo not given), the growth inhibition is 19.9% (inactive).
The result for `O=[N+]([O-])c1c(Nc2ccccc2)ncnc1Nc1ccccc1` reads -9.6% (inactive).
The result for `CCCC(=O)N(CC)CC` reads -0.8% (inactive); that for `COC(=O)c1c([N+](=O)[O-])ncn1[C@H]1OC[C@@H](OC(C)=O)[C@@H](OC(C)=O)[C@@H]1OC(C)=O`, -20.9% (inactive); that for `CC1CCCCc2nc3c(c(=O)n21)CCCC3` (stereo not given), 34% (inactive).
The value for `O=C(O)c1cc(O)c(C(=O)O)cc1O` was -18.6% (inactive); that for `CCC(/C=C/c1ccccc1)=N\NC(=O)c1ccc(C)cc1` was 11.7% (inactive); that for `CC(=O)[C@H]1[C@H](C)C[C@H]2[C@@H]3CCC4=CC(=O)CC[C@]4(C)[C@@]3(F)C(=O)C[C@@]21C` was -3.3% (inactive).
As to `CC(=O)Nc1ncn(C)c1S(N)(=O)=O`, the growth inhibition was -1.45% (inactive).
The value for `O=C(O)CNc1cc(-c2ccccc2)nc(NCC(=O)O)n1` was 4.45% (inactive).
The value for `CCCN(C(=O)c1ccccc1)C(C#N)c1ccc(C(C#N)N(CCC)C(=O)c2ccccc2)cc1` (stereo not given) was -24.4% (inactive); that for `CCOC(=O)c1cnc2cc(C)cc(C)c2c1Nc1ccc2c(c1)OCO2` was -12.3% (inactive); that for `O=C(CC(c1ccccc1)N1CCCCC1)OC(c1ccccc1)c1ccc(Br)cc1` (stereo not given) was 11.6% (inactive).
The value for `Cc1cc(N)c(C)c2ccncc12` was -11.5% (inactive); that for `Nc1c(S(=O)(=O)O)cc(Nc2cccc(S(N)(=O)=O)c2)c2c1C(=O)c1ccccc1C2=O` was -42.4% (inactive).
